Compound activity (PubChem)
Rows were chosen to be rich in hits. Some 7.3% of all compounds tested hit in one or more screens of this group.
Tau FP inhib: qHTS for Inhibitors of Tau Fibril Formation, Fluorescence Polarization. Microtubule-associated protein tau (Homo sapiens), P10636. K18 P301L tau heparin fibrillization, Alexa594 FP, 6 h. Potency, µM (titrated, usually from 57.7 µM), for inactives: top-dose activity, negative = inhibition, actives largely listed as inhibitors. 0.39% of 280,000 active; also: nearly all actives have a fitted effect of over 55% in size
Target sequence (P10636 561-689 P618L limits assumed): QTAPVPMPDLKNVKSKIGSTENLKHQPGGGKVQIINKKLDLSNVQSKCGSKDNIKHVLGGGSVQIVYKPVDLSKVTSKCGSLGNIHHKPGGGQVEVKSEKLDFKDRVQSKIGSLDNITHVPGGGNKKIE
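Steps: dispense K18 P301L tau (15 uM plus 0.24 uM Alexa 594 tracer, final) in pH 7 sodium acetate; add compound; add heparin (20 uM final); incubate 6 hr, 37 C; add ThT (30 uM final); after 1 hr ambient, read FP.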
VP16 counter: VP16 counterscreen qHTS for inhibitors of ROR gamma transcriptional activity; Drosophila S2 Gal4-VP16 UAS-luciferase, luminescence, 20 h; 3.5% of 310,000 active; Potency, µM (top dose mostly 53.6 µM), without a hit: at the top dose activity, negative = inhibition, usual class: inhibitors; AID 2546, 2010;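 also: Gal4-VP16 expression switched on by copper sulfate through the metallothionein promoter; nearly all actives have a fitted effect of over 50% in size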
Tau fibril ThT: qHTS for Inhibitors of Tau Fibril Formation, Thioflavin T Binding. recombinant tau K18 P301L, heparin-induced fibrillization, ThT fluorescence. 2.1% of 270,000 active. AID 1460, 2008. Microtubule-associated protein tau (Homo sapiens), P10636. Potency, µM (highest dose often 57.4 µM), for inactives: at the top dose activity, negative = inhibition, hits mostly inhibitors; also: nearly all actives have a fitted effect of over 55% in size
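Using a mix of unlabeled (15 uM) and Alexa 594-labeled (0.24 uM) tau K18 P301L, heparin-triggered fibrillization over 6 hr at 37 C was scored by ThT fluorescence.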
Tau fluor cs: Counterscreen qHTS for Inhibitors of Tau Fibril Formation, Fluorescence Polarization | tau K18 P301L Alexa594 fluorescence, heparin fibrillization | Potency, µM (doses to about 57.7 µM), inactives show top-dose activity change, negative = decrease | 0.93% of 280,000 active | AID 1463, 2008; also: nearly all actives have a fitted effect of over 55% in size
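Human tau K18 P301L (15 uM unlabeled, 0.24 uM Alexa 594-labeled) in 100 mM sodium acetate pH 7 with 20 uM heparin, 6 hr at 37 C. ThT 30 uM added, 1 hr ambient; Alexa 594 FP and total fluorescence read at 555/632 nm.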
RORg inh: qHTS for inhibitors of ROR gamma transcriptional activity | Potency, µM (doses to about 53.6 µM), inactives show at the top dose activity change, negative = inhibition, actives largely listed as inhibitors | Nuclear receptor ROR-gamma (Mus musculus), P51450 | AID 2551, 2010 | Drosophila S2 Gal4-RORgamma UAS-luciferase reporter, 20 h | 5.4% of 310,000 active; also: nearly all actives have a fitted effect of over 60% in size
Target sequence (P51450 whole entry, looked up, the tested form may be a part): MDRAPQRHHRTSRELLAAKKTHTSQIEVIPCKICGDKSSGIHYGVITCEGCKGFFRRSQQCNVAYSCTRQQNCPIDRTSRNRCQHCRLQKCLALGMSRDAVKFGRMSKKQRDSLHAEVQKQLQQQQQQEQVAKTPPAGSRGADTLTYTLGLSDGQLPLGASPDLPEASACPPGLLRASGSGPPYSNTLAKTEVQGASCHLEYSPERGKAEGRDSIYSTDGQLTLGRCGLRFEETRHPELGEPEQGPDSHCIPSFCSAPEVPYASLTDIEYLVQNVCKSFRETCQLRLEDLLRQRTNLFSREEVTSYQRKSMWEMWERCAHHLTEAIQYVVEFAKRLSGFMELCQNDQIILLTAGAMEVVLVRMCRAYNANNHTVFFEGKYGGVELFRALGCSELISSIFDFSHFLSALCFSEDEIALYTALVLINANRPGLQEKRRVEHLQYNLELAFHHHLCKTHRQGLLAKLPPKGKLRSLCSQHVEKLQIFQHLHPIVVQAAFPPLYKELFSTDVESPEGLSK
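Schneider cells (Drosophila), stable Gal4 DBD–ROR gamma + UAS-luc; 1 hr cmpd preincubation; Cu2+ induction 700 uM final; 20 hr ambient; luminescence.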
* marks the source's active call; other numbers are inactive results; ? = inconclusive; / = not tested or not shown; [ ] = another dose, or the depositor's remark. Calls follow the shape of the dose curve; as a rule, active = well fitted curve in the direction sought with a large enough effect; inconclusive = small, poorly fitted or top-dose-only effect, or another doubt; inactive = no such curve, though single readings can be large; an effect the other way counts as inactive or inconclusive. % is scaled to controls: 0 for no effect and ±100 for the full control effect; potency is read from the fitted curve at half-maximal effect.

SMILES	Tau FP inhib	VP16 counter	Tau fibril ThT	Tau fluor cs	RORg inh
N#Cc1c2n(c3c(=S)nc[nH]c13)CCCCC2	-7%	18µM*	-9%	-6%	3.5µM*
Cc1c(O)ccc(/C=N/Nc2ncccc2[N+](=O)[O-])c1O	/	?	/	/	10µM*
COc1ccc(S(=O)(=O)c2c(SC)nn(CC(=O)Nc3cccc(C)c3C)c2N)cc1	-8%	/	1%	?	/
O=C(NCCc1nc2ccccc2[nH]1)c1cc([N+](=O)[O-])cc([N+](=O)[O-])c1	3%	-17%	?	-15%	?
CN(C)NC(=S)Nc1ccc(S(=O)(=O)N2CCCCC2)cc1	-6%	5.6µM*	-5%	-9%	2.8µM*
c1ccc(-c2nc3ccccn3c2NCc2ccc3c(c2)OCO3)cc1	15%	-6%	?	?	10µM*
COc1ccc(Cc2nnc(N/N=C/c3ccc(C)o3)[nH]c2=O)cc1	3%	-26%	-17%	-12%	11µM*
CCCc1cc(NCCCn2ccnc2)n2nc(C)c(-c3ccccc3)c2n1	4%	-3%	-11%	-19%	?
CCN=c1scc(C)n1/N=C/c1ccc(O)c(O)c1O	22µM*	?	11µM*	?	3.5µM*
CCc1cc(C(=O)Nc2sc(C)c(CC)c2C#N)no1	?	/	28µM*	?	/
COc1cc2ccccc2cc1C(=O)NNC(=O)c1ccccc1O	/	?	/	/	11µM*
O=C(/C=C/c1cccs1)NC(=S)Nc1ccccc1	-13%	8.9µM*	-14%	-20%	3.2µM*
CCOC(=O)N1CCN(C(=S)NC(=O)c2ccnn2C)CC1	4%	32µM*	0%	2%	?
Cc1ccc(C)c2[nH]c(=O)c(CCNC(=O)c3cc4ccccc4o3)cc12	-7%	13µM*	-11%	5%	-59%
COc1ccc(CNCCC(c2ccc3c(c2)OCO3)c2ccccc2OC)cc1 (configuration not stated)	-4%	/	-8%	0%	/
Cc1ccc(-c2nnc(Nc3ccc(Cl)cc3)c3ccccc23)cc1S(=O)(=O)NCC1CCCO1 (configuration not stated)	?	/	0%	?	/
O=C(Nc1ccc(NC(=S)NC(=O)c2cccs2)cc1)c1ccccc1	-10%	16µM*	?	-1%	7.9µM*
CCc1ccc(Nc2n[n+](-c3ccccc3)c(-c3ccc(OCc4ccccc4)cc3)s2)cc1	/	?	/	/	7.9µM*
CN(CC(=O)NC(c1ccccc1)c1ccccc1)Cc1nc2ccccc2c(=O)[nH]1	11%	13µM*	-11%	-12%	?
CC(C)c1ccc2nc3sc(C(=O)N4CCc5ccccc5C4)c(N)c3cc2c1	8%	0%	13µM*	?	-23%
CC(C)c1ccc(/C=C/C(=O)n2nnc3ccccc32)cc1	?	-5%	20µM*	-15%	?
CCc1ccc(CNC(=O)C2CCN(C(=O)c3ccc(-n4ccc5ccccc54)s3)CC2)cc1	-8%	/	-12%	-3%	/
COc1cccc(/C=C/C2=CC3(C)CC2(C)C(c2cccc(OC)c2)CC3=O)c1 (configuration not stated)	-9%[11.6 µM]	5%[10 µM]	-1%[11.5 µM]	-3%[11.6 µM]	2%[10 µM]
CC1(C)CC(=O)c2cc(C(=O)Nc3ccccc3Cl)c(=O)n(-c3ccc(Cl)cc3)c2C1	-3%	/	-1%	-3%	/
Cc1cc([N+](=O)[O-])nn1CC(=O)N/N=C/c1ccccc1O	5%	7.1µM*	-5%	0%	2.2µM*
SMILES	Tau FP inhib	VP16 counter	Tau fibril ThT	Tau fluor cs	RORg inh
COCCN(C(=S)Nc1ccc(C(C)C)cc1)C(C)c1cccs1 (configuration not stated)	-6%	?	-13%	-28%	3.5µM*
Clc1ccc(Nc2ccc(-n3ccnc3)nn2)cc1Cl	?	-5%	1%	13µM*[quencher]	36%
N=C1/C(=C\c2ccc(SCc3ccccc3)o2)C(=O)N=C2SC=NN12	?	9%	8.9µM*	-19%	-10%
N/C(=N\C(=S)Nc1ccccc1)c1ccccc1	/	?	/	/	7.9µM*
COc1cccc(C(=O)N2CCN(c3ccccn3)CC2)c1	/	3%	/	/	-9%[1.91 µM]
O=C(Nc1ccc(O)c(-c2nc3ccccc3s2)c1)C1=COCCO1	?	2%	?	?	?
CCOC(=O)c1c(NC(C)=O)sc(/C(C)=N/Nc2ccc(C(=O)O)cc2)c1C	/	?	/	/	11µM*
Oc1[nH]c2ccccc2c1N=Nc1ccccc1	-5%	3%	?	?	6%
CNC(=O)C(N)CSC(C)C1=C(C)c2cc3[n-]c(cc4nc(cc5[n-]c(cc1n2)c(C)c5CCC(=O)O)C(CCC(=O)O)=C4C)c(C)c3C(C)SCC(N)C(=O)NC.[Fe+2] (configuration not stated)	/	3%	/	/	11%
COC(=O)[C@H]1[C@H]2C[C@@H]3c4[nH]c5cc(OC)ccc5c4CCN3C[C@H]2C[C@@H](OC(=O)c2ccc(N)cc2)[C@@H]1OC	-4%	3%	14µM*	?	7%
COc1ccc(OC)c(CCNC(=O)Cn2nc(C)c3c(C)n(-c4ccc(C)cc4)nc3c2=O)c1	/	?	/	/	23%
COCCNc1nc2c(c(=O)n(C)c(=O)n2C)n1Cc1cccc(C(F)(F)F)c1	7%	3.2µM*	-5%	1%	-14%
CCOC(=O)Cc1csc(NC(=S)NC(=O)c2cc(OC)c(OC)c(OC)c2)n1	-12%	4%	?	-28%	?
BrC(=C\c1ccccc1)/C=N/n1cnnc1	?	?	?	-9%	7.1µM*
CCn1c(CN2CCN(c3cccc(C)c3C)CC2)n[nH]c1=S	3%	7.1µM*	-2%	-9%	4µM*
O=C(CSc1nnc(CNC(=O)c2c(F)cccc2F)o1)NCc1ccc(F)cc1	/	-2%	/	/	-15%
CCOc1ccc(OCCSc2nc3ccccc3[nH]2)cc1	?	1%	?	?	1%
Cc1ccc(C(=O)C[n+]2cc(-c3ccc(C)cc3)n3c2CCCCC3)cc1	4%	5µM*	-8%	4%	?
CCc1ccc(C2C(C#N)=C(N)SC(N)=C2C#N)cc1	-5%	-7%	?	-26%	0%
CCCNC(=O)c1c(NC(=O)c2ccccc2F)sc2c1CCCCC2	-6%	/	-2%	-6%	/
CC(=O)c1sc(NC(=O)C2COc3ccccc3O2)nc1C (configuration not stated)	13%	10µM*	0%	5%	7.1µM*
Cc1ccccc1NC(=S)Nc1ccc(Br)cc1	-4%	11µM*	12%	1%	11µM*
Cc1cccc(C(=O)NCC(=O)OCC(=O)c2ccc(Cl)s2)c1	/	-6%	/	/	-19%
